Compounds with a hit are over-represented: about 10% of the library has one in this group of screens.
ALOX12 inhib – inhibitors of human 12-lipoxygenase (ALOX12) | AID 1452 | actives 0.12% (n = 150,000) | Potency, µM (titrated, usually from 57.1 µM), for the others: at the highest dose activity change, negative = inhibition, actives largely listed as inhibitors | purified 12-hLO, xylenol orange hydroperoxide absorbance | P18054; also: potency is read from the fitted curve at half-maximal effect; nearly all actives have a fitted effect of over 55% in size
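Lipoxygenase turnover measured by absorbance at 573 and 405 nm after Fe-XO development. Human 12hLO 150 nM, arachidonate 40 uM, pH 7.0 Hepes buffer with detergent; 15 min compound preincubation, 30 min reaction.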
PNC inhibitor – perinucleolar compartment assembly inhibition. PC3M PTB-GFP, PNC prevalence imaging, 16 h; active compounds read low. activity change (PNC), negative = inhibition, % at 10 µM. actives 3.1% (n = 140,000);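 active = readout at or below -70, meaning at least 70% loss of cells showing the perinucleolar compartment, a nuclear body marking cancer cells; inconclusive = readout between -30 and a set limit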;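 also: plate controls were DMSO wells for no effect and camptothecin positive control wells for full effect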
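Read-out is percentage of cells bearing a perinucleolar compartment, from automated 20x imaging of fixed, Hoechst-stained PC3M PTB-GFP cells. Cells were seeded 4 h, then exposed 16 h to compound (23 nl of library stock) in duplicate plates.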
GLA spleen mod – inhibits or activates alpha-galactosidase in human spleen homogenate; P06280; human spleen homogenate, 4MU-alpha-Gal fluorescence, 40 min; Potency, µM (titrated, usually from 80 µM), inactives show at the highest dose activity change, negative = inhibition, hits mostly inhibitors; actives 0.008% (n = 240,000); AID 2107;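 also: potency is read from the fitted curve at half-maximal effect; 0% = enzyme with vehicle and -100% = no enzyme basal signal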
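Spleen homogenate 1 ug + cpd (titration) + 4-MU-alpha-D-galactopyranoside 1 mM; 37C 40 min; 50 mM citrate/phosphate pH 5.0, 0.01% Tween-20; stop pH 10; fluorescence 365/440; AC50 via Hill.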
GLA inh pH 4.5 – inhibitors of human alpha-galactosidase A at pH 4.5; purified enzyme, 4-MU-alpha-Gal fluorescence, pH 4.5; P06280; AID 1467; activity change, negative = inhibition, % at 105 µM; 230,000 tested, under 10 active;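 also: 0% = full activity with enzyme and -100% = basal without enzyme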
Target sequence (P06280 whole entry, looked up): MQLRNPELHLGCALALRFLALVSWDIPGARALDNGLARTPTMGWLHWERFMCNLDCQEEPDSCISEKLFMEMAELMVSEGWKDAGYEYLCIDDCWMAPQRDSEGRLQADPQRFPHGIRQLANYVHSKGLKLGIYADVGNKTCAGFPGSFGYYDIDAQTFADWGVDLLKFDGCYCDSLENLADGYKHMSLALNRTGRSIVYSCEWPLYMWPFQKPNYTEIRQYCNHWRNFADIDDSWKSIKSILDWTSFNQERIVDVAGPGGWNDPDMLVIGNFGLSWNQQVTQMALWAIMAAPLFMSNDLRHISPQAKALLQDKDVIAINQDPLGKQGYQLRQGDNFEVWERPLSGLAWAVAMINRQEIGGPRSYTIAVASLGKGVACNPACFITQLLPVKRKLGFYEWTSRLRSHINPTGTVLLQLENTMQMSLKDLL
HPGD inh – blocks human HPGD enzyme activity; P15428; actives 4.3% (n = 150,000); Potency, µM, inactives show top-dose activity change, negative = inhibition, most hits filed as inhibitors; AID 894; purified HPGD, NADH fluorescence kinetic, PGE2 substrate; active = well fitted inhibition curve with a large enough effect, not every such curve was filed as active; inconclusive = small, poorly fitted or top-dose-only effect, or another doubt; inactive = no such curve, though single readings can be large or run the other way; also: potency is read from the fitted curve at half-maximal effect
Target sequence (P15428 whole entry, looked up): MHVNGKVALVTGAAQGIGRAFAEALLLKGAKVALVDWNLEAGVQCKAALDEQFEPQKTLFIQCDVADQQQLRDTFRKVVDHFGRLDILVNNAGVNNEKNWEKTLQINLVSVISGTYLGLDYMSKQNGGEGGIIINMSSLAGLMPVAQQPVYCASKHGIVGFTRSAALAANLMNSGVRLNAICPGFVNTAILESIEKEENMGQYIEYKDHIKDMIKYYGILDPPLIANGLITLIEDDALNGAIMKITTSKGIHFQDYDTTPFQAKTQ
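NADH formation kinetics: reaction with 30 uM PGE2 and 1 mM NAD+ (final), 20 nM enzyme, Tris-HCl pH 8 with Tween 20, after 15 min compound preincubation at room temperature. Fluorescence change, last versus first of five reads.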
ALDH1A1 inh – blocks purified human ALDH1A1 activity; P00352; Purified ALDH1A1, NADH fluorescence, propionaldehyde substrate; Potency, µM (series often up to 75.3 µM), for inactives: at the highest dose activity, negative = inhibition, hits mostly inhibitors; actives 7.3% (n = 220,000); active = well fitted inhibition curve with a large enough effect, not every such curve was filed as active; inconclusive = small, poorly fitted or top-dose-only effect, or another doubt; inactive = no such curve, though single readings can be large or run the other way;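 also: potency is read from the fitted curve at half-maximal effect; plate controls were no enzyme wells and a reference inhibitor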
Active calls of the source: *; ? = inconclusive; . = no result shown; [ ] = another dose, or the depositor's remark. Unless noted, calls follow the shape of the dose curve; as a rule, active = well fitted curve in the direction sought with a large enough effect; inconclusive = small, poorly fitted or top-dose-only effect, or another doubt; inactive = no such curve, though single readings can be large; an effect the other way counts as inactive or inconclusive. Unless noted, % is scaled to controls: 0 for no effect and ±100 for the full control effect.

SMILES	ALOX12 inhib	PNC inhibitor	GLA spleen mod	GLA inh pH 4.5	HPGD inh	ALDH1A1 inh
O=C1CCCC(=O)C1CS(=O)(=O)c1ccccc1	.	.	0%	6	.	13µM*
Cc1cc(C(=O)Nc2sc(C)c(C)c2C#N)no1	-8%	?	-1%	-3	-4%	13µM*
O=C(NN1C(=O)c2ccccc2C1=O)c1ccc2c(c1)C(=O)N(CC1CCCO1)C2=O (configuration not stated)	.	.	2%	0	.	.
CC(=O)NC(Cc1ccc(F)cc1)C(=O)NC1CCN(c2nnnn2-c2ccccc2)CC1 (configuration not stated)	-1%	-1	4%	-1	-13%	1µM*
COc1ccc(CCNC(=O)CSc2nnnn2-c2ccccc2OC)cc1OC	1%	25	1%	-3	-10%	0.28µM*
CCOc1cc(C=C(C#N)C#N)ccc1Oc1ccc([N+](=O)[O-])cn1	.	.	-2%	4	.	3.2µM*
Cc1cc(C)nc(NC(=O)CSc2ccccn2)n1	1%	-11	5%	2	2%	10µM*
CCCCC	0%	.	2%	.	-1%	-4%
CCOC(=O)C1CCCN(C(=O)c2cc(-c3ccc(C)cc3)on2)C1 (configuration not stated)	-5%	5	-8%	6	16µM*	-8%
Cc1cc(C(=O)NCc2cccs2)c(C)o1	-4%	15	-3%	0	16µM*	-10%
CCCC(=O)N1CCN(c2ccc([N+](=O)[O-])cc2Cl)CC1	-2%	-24	-5%	1	-7%	?
CC/C=C\C/C=C\C/C=C\C/C=C\C=C\C(O)CCCC(=O)O (configuration not stated)	3%	.	5%	-2	-5%	-2%
Cc1cc(C)cc(NC(=O)c2ccccc2CC[N+](=O)[O-])c1	1%	30	-9%	-20	-18%	2.8µM*
CCCSc1nc2c(c(=O)[nH]c(=O)n2C)n1Cc1ccc(C)cc1	-6%	?	5%	-7	-7%	4%
CSc1ncccc1C(=O)OCc1ccc(COC(=O)c2cccnc2SC)cc1	6%	-108*	-1%	4	-9%	-6%
COc1ccnc(CS(=O)c2nc3ccc(OC(F)F)cc3[nH]2)c1OC (configuration not stated)	-13%	.	-18%	2	?	?
O=C(NCc1ccc(F)cc1)c1ccc(CS(=O)(=O)Cc2ccccc2F)o1	5%	70	-12%	-7	-20%	13µM*
Cc1cnc(NC(=O)CSc2nc3ccccc3c(=O)[nH]2)s1	4%	-12	-3%	2	16µM*	-5%
Cc1ccc(-c2cc(C(=O)NCC3CCCO3)no2)cc1 (configuration not stated)	2%	-1	4%	-8	14µM*	?
CC(C)(C)C1CCc2c(sc(NC(=O)C3CC=CCC3C(=O)O)c2C#N)C1 (configuration not stated)	-2%	?	-9%	-26	16µM*	7.1µM*
Cc1cc(=O)cc2oc3cc(N)c(-c4c(C)cc(O)cc4O)c(C)c3nc1-2	-5%	.	-2%	-9	-12%	-5%
O=C(CCc1ccccc1)N1CCN(c2ccc([N+](=O)[O-])cc2)CC1	.	.	-8%	-5	.	2.2µM*
COc1cccc(-n2nnc3c(=O)n(Cc4ccc(C)cc4)cnc32)c1	-7%	13	13%	-4	?	1%
COc1ccc2cc(CN(Cc3cccs3)Cc3nnnn3Cc3ccccc3)c(=O)[nH]c2c1	-19%	25	-3%	-5	-27%	2µM*
COc1ccc(CCNC(=O)C(=O)NCc2ccc(Cl)cc2)cc1OC	.	.	-9%	5	.	0.63µM*
SMILES	ALOX12 inhib	PNC inhibitor	GLA spleen mod	GLA inh pH 4.5	HPGD inh	ALDH1A1 inh
O=C(c1cc(C(F)(F)F)cc(C(F)(F)F)c1)N1CCC2(CC1)CCN(c1ncccn1)CC2	-3%	.	10%	.	-4%	5%
CCOC(=O)CCCSc1nc2sc3c(c2c(=O)[nH]1)CCC3	2%	-7	2%	6	3.5µM*	-2%
O=C(CSc1nnc(-c2ccc(F)cc2)o1)Nc1ccc(S(=O)(=O)N2CCCCCC2)cc1	-5%	20	-6%	2	.	4%
COc1ccc(CNc2ccc(-c3ccc(OC)cc3)nn2)cc1	-3%	-88*	-12%	7	-11%	2%
C/C(=N\Nc1ccc([N+](=O)[O-])cc1)c1ccc(-n2nncc2C)cc1	-4%	-17	-8%	-7	8.9µM*	-13%
O=c1c2ccccc2nc(SCc2ccccc2)n1Cc1ccco1	-11%	5	-4%	-16	-25%	20µM*
COc1ccc(C(C)=O)cc1CSCCC(=O)O	-5%	49	-13%	-20	28µM*	-5%
COCCCNC(=O)CCCOc1ccccc1	-4%	?	2%	-1	14µM*	-11%
CCOC(=O)NCc1ccc(Cl)c(Cl)c1	-1%	?	2%	-6	2%	6%
CC1CCCCN1S(=O)(=O)c1ccc(N(C(=O)c2cnccn2)C(C(=O)NC2CCCC2)c2cccs2)cc1 (configuration not stated)	-1%	?	-2%	-2	-7%	4µM*
COc1ccc(CNc2ncncc2-c2ccc3c(c2)OCO3)c(OC)c1	7%	.	1%	-1	-26%	?
COc1ccc(CN(C2CCCC2)S(=O)(=O)c2ccc(-n3cnnn3)cc2)cc1OC	10%	1	3%	-11	-12%	1.8µM*
CCn1c(SCC(N)=O)nnc1-c1ccc(S(=O)(=O)N2CCN(C)CC2)cc1	-3%	?	3%	1	-13%	?
Nc1nc(SCC(=O)N2N=C(c3ccc(Cl)cc3)CC2c2ccco2)n[nH]1 (configuration not stated)	.	.	-6%	-7	.	-12%
CCCCCCCC1=Cc2ccccc2C(C(C(C)=O)C(=O)OC)N1C(=O)OC (configuration not stated)	-19%[11.4 µM]	.	11%[17.5 µM]	-4	-3%	-7%[13.5 µM]
CCOc1cc(C2CC(=O)N3CN(C4CCCCC4)CSC3=C2C#N)ccc1O (configuration not stated)	?	?	12%	-16	25µM*	6.3µM*
O=S(=O)(CCc1ccccc1)c1nc2ccccc2s1	.	.	4%	-1	-11%	-5%

High-throughput results as filed in PubChem.
